In the supplement of paper PMC13380429:

What follows are compounds tested on Vero E6 infected with SARS-CoV-2 (assay: morphology score (similarity to uninfected cells); higher = more like uninfected cells). Conditions: 24 h.

Compound	morphology score
COc1ccc2cccc(CCNC(C)=O)c2c1 [agomelatine] (10 µM)	0.11
CN[C@H]1C(=O)N[C@@H]2Cc3ccc(cc3)Oc3cc4cc(c3O[C@@H]3O[C@H](C(=O)O)[C@@H](O)[C@H](O)[C@H]3NC(=O)CCCCCCCCC(C)C)Oc3ccc(cc3Cl)[C@@H](O)[C@@H]3NC(=O)[C@H](NC(=O)[C@@H]4NC(=O)[C@@H](NC2=O)c2cc(cc(O)c2Cl)Oc2cc1ccc2O)c1ccc(O)c(c1)-c1c(O[C@H]2O[C@H](CO)[C@@H](O)[C@H](O)[C@@H]2O)cc(O)cc1[C@@H](C(=O)NCCCN(C)C)NC3=O [dalbavancin] (10 µM)	-0.218
O=C(CCCCC(=O)Nc1c(I)cc(I)c(C(=O)O)c1I)Nc1c(I)cc(I)c(C(=O)O)c1I [iodipamide] (10 µM)	0.0415
COc1cccc([C@H](O)C2CCN(CCc3ccc(F)cc3)CC2)c1OC [volinanserin] (10 µM)	-0.147
CCCN[C@@H]1CCc2c(OC)cccc2[C@@H]1C (10 µM)	0.0456
NC(N)=Nc1nc(CSCCN/C=N/S(=O)(=O)c2ccc(Br)cc2)cs1 [ebrotidine] (10 µM)	0.0177
O=c1cc(-c2ccc(O)c(O)c2)oc2cc(O)cc(O)c12 [luteolin] (10 µM)	0.167
COc1ccc(C(=O)/C(Cc2cc(OC)c(OC)c(OC)c2)=C(\C(=O)O)c2ccc3c(c2)OCO3)cc1 (10 µM)	0.489
C[Se]C[C@H](N)C(=O)O [Se-methylselenocysteine] (10 µM)	0.107
CN(C)Cc1ccc(S(=O)(=O)n2ccc(/C=C/C(=O)NO)c2)cc1 [resminostat] (0.833333 µM)	-0.101
